# In the supplement of paper PMC4466140:
# Target: AgAbp1
# Assay: SPOT peptide array binding signal intensity (averaged, normalized) (arbitrary units (background-subtracted, floor 0; scale differs between SH3 domains)); higher = stronger binding of the SH3 domain to the peptide
# Procedure: (§1)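 GST-tagged SH3 domains from S. cerevisiae (Sc), A. gossypii (Ag), C. albicans (Ca) and S. pombe (Sp) were incubated at 10 ug/ml overnight at 4 C on cellulose SPOT membranes carrying 292 synthetic 15-mer peptides mined from the S. cerevisiae proteome (cysteines replaced by serines). Binding was detected with anti-GST antibody, HRP secondary and chemiluminescence, quantified with Genespotter, and reported as normalized spot intensities averaged over biological replicates.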
row,Binder,SPOT peptide array binding signal intensity
1,NNNKMRPHLPPLSSG,47.5

# Target: AgBbc1
# Assay: as above
# Procedure: as §1
row,Binder,SPOT peptide array binding signal intensity
1,NNNKMRPHLPPLSSG,1.5

# Target: AgBem1-D1
# Assay: as above
# Procedure: as §1
row,Binder,SPOT peptide array binding signal intensity
1,NNNKMRPHLPPLSSG,288

# Target: AgBzz1-D1
# Assay: as above
# Procedure: as §1
row,Binder,SPOT peptide array binding signal intensity
1,NNNKMRPHLPPLSSG,12

# Target: AgBzz1-D2
# Assay: as above
# Procedure: as §1
row,Binder,SPOT peptide array binding signal intensity
1,NNNKMRPHLPPLSSG,9

# Target: AgCyk3
# Assay: as above
# Procedure: as §1
row,Binder,SPOT peptide array binding signal intensity
1,NNNKMRPHLPPLSSG,≤ 0

# Target: AgFus1
# Assay: as above
# Procedure: as §1
row,Binder,SPOT peptide array binding signal intensity
1,NNNKMRPHLPPLSSG,386

# Target: AgHof1
# Assay: as above
# Procedure: as §1
row,Binder,SPOT peptide array binding signal intensity
1,NNNKMRPHLPPLSSG,291

# Target: AgHse1
# Assay: as above
# Procedure: as §1
row,Binder,SPOT peptide array binding signal intensity
1,NNNKMRPHLPPLSSG,932

# Target: AgLsb1
# Assay: as above
# Procedure: as §1
row,Binder,SPOT peptide array binding signal intensity
1,NNNKMRPHLPPLSSG,1.25

# Target: AgLsb4
# Assay: as above
# Procedure: as §1
row,Binder,SPOT peptide array binding signal intensity
1,NNNKMRPHLPPLSSG,34.5

# Target: AgMyo5
# Assay: as above
# Procedure: as §1
row,Binder,SPOT peptide array binding signal intensity
1,NNNKMRPHLPPLSSG,≤ 0

# Target: AgNbp2
# Assay: as above
# Procedure: as §1
row,Binder,SPOT peptide array binding signal intensity
1,NNNKMRPHLPPLSSG,513

# Target: AgRvs167
# Assay: as above
# Procedure: as §1
row,Binder,SPOT peptide array binding signal intensity
1,NNNKMRPHLPPLSSG,3.5

# Target: AgSho1
# Assay: as above
# Procedure: as §1
row,Binder,SPOT peptide array binding signal intensity
1,NNNKMRPHLPPLSSG,559

# Target: AgSla1-D1-D2
# Assay: as above
# Procedure: as §1
row,Binder,SPOT peptide array binding signal intensity
1,NNNKMRPHLPPLSSG,≤ 0

# Target: AgSla1-D3
# Assay: as above
# Procedure: as §1
row,Binder,SPOT peptide array binding signal intensity
1,NNNKMRPHLPPLSSG,0.5

# Target: CaAbp1-D1
# Assay: as above
# Procedure: as §1
row,Binder,SPOT peptide array binding signal intensity
1,NNNKMRPHLPPLSSG,613

# Target: CaAbp1-D2
# Assay: as above
# Procedure: as §1
row,Binder,SPOT peptide array binding signal intensity
1,NNNKMRPHLPPLSSG,330

# Target: CaBbc1
# Assay: as above
# Procedure: as §1
row,Binder,SPOT peptide array binding signal intensity
1,NNNKMRPHLPPLSSG,55.9

# Target: CaBem1-D1
# Assay: as above
# Procedure: as §1
row,Binder,SPOT peptide array binding signal intensity
1,NNNKMRPHLPPLSSG,264

# Target: CaBzz1-D1
# Assay: as above
# Procedure: as §1
row,Binder,SPOT peptide array binding signal intensity
1,NNNKMRPHLPPLSSG,85.8

# Target: CaBzz1-D2
# Assay: as above
# Procedure: as §1
row,Binder,SPOT peptide array binding signal intensity
1,NNNKMRPHLPPLSSG,49.8

# Target: CaCyk3
# Assay: as above
# Procedure: as §1
row,Binder,SPOT peptide array binding signal intensity
1,NNNKMRPHLPPLSSG,4

# Target: CaFus1
# Assay: as above
# Procedure: as §1
row,Binder,SPOT peptide array binding signal intensity
1,NNNKMRPHLPPLSSG,1790

# Target: CaHof1
# Assay: as above
# Procedure: as §1
row,Binder,SPOT peptide array binding signal intensity
1,NNNKMRPHLPPLSSG,≤ 0

# Target: CaHse1
# Assay: as above
# Procedure: as §1
row,Binder,SPOT peptide array binding signal intensity
1,NNNKMRPHLPPLSSG,487

# Target: CaLsb1
# Assay: as above
# Procedure: as §1
row,Binder,SPOT peptide array binding signal intensity
1,NNNKMRPHLPPLSSG,3.75

# Target: CaLsb4
# Assay: as above
# Procedure: as §1
row,Binder,SPOT peptide array binding signal intensity
1,NNNKMRPHLPPLSSG,728

# Target: CaMyo5
# Assay: as above
# Procedure: as §1
row,Binder,SPOT peptide array binding signal intensity
1,NNNKMRPHLPPLSSG,36.2

# Target: CaNbp2
# Assay: as above
# Procedure: as §1
row,Binder,SPOT peptide array binding signal intensity
1,NNNKMRPHLPPLSSG,1410

# Target: CaRvs167
# Assay: as above
# Procedure: as §1
row,Binder,SPOT peptide array binding signal intensity
1,NNNKMRPHLPPLSSG,53.7

# Target: CaRvs167-3
# Assay: as above
# Procedure: as §1
row,Binder,SPOT peptide array binding signal intensity
1,NNNKMRPHLPPLSSG,4

# Target: CaSho1
# Assay: as above
# Procedure: as §1
row,Binder,SPOT peptide array binding signal intensity
1,NNNKMRPHLPPLSSG,1520

# Target: CaSla1-D1-D2
# Assay: as above
# Procedure: as §1
row,Binder,SPOT peptide array binding signal intensity
1,NNNKMRPHLPPLSSG,396

# Target: CaSla1-D3
# Assay: as above
# Procedure: as §1
row,Binder,SPOT peptide array binding signal intensity
1,NNNKMRPHLPPLSSG,109

# Target: ScAbp1
# Assay: as above
# Procedure: as §1
row,Binder,SPOT peptide array binding signal intensity
1,NNNKMRPHLPPLSSG,256

# Target: ScBbc1
# Assay: as above
# Procedure: as §1
row,Binder,SPOT peptide array binding signal intensity
1,NNNKMRPHLPPLSSG,≤ 0

# Target: ScBem1-D1
# Assay: as above
# Procedure: as §1
row,Binder,SPOT peptide array binding signal intensity
1,NNNKMRPHLPPLSSG,≤ 0

# Target: ScBzz1-D1
# Assay: as above
# Procedure: as §1
row,Binder,SPOT peptide array binding signal intensity
1,NNNKMRPHLPPLSSG,≤ 0

# Target: ScBzz1-D2
# Assay: as above
# Procedure: as §1
row,Binder,SPOT peptide array binding signal intensity
1,NNNKMRPHLPPLSSG,≤ 0

# Target: ScCyk3
# Assay: as above
# Procedure: as §1
row,Binder,SPOT peptide array binding signal intensity
1,NNNKMRPHLPPLSSG,2.25

# Target: ScFus1
# Assay: as above
# Procedure: as §1
row,Binder,SPOT peptide array binding signal intensity
1,NNNKMRPHLPPLSSG,424

# Target: ScHof1
# Assay: as above
# Procedure: as §1
row,Binder,SPOT peptide array binding signal intensity
1,NNNKMRPHLPPLSSG,267

# Target: ScHse1
# Assay: as above
# Procedure: as §1
row,Binder,SPOT peptide array binding signal intensity
1,NNNKMRPHLPPLSSG,1820

# Target: ScLsb1
# Assay: as above
# Procedure: as §1
row,Binder,SPOT peptide array binding signal intensity
1,NNNKMRPHLPPLSSG,27.2

# Target: ScLsb2
# Assay: as above
# Procedure: as §1
row,Binder,SPOT peptide array binding signal intensity
1,NNNKMRPHLPPLSSG,0.5

# Target: ScLsb3
# Assay: as above
# Procedure: as §1
row,Binder,SPOT peptide array binding signal intensity
1,NNNKMRPHLPPLSSG,357

# Target: ScLsb4
# Assay: as above
# Procedure: as §1
row,Binder,SPOT peptide array binding signal intensity
1,NNNKMRPHLPPLSSG,163

# Target: ScMyo3
# Assay: as above
# Procedure: as §1
row,Binder,SPOT peptide array binding signal intensity
1,NNNKMRPHLPPLSSG,10.5

# Target: ScMyo5
# Assay: as above
# Procedure: as §1
row,Binder,SPOT peptide array binding signal intensity
1,NNNKMRPHLPPLSSG,2

# Target: ScNbp2
# Assay: as above
# Procedure: as §1
row,Binder,SPOT peptide array binding signal intensity
1,NNNKMRPHLPPLSSG,710

# Target: ScPex13
# Assay: as above
# Procedure: as §1
row,Binder,SPOT peptide array binding signal intensity
1,NNNKMRPHLPPLSSG,116

# Target: ScRvs167
# Assay: as above
# Procedure: as §1
row,Binder,SPOT peptide array binding signal intensity
1,NNNKMRPHLPPLSSG,55.6

# Target: ScSho1
# Assay: as above
# Procedure: as §1
row,Binder,SPOT peptide array binding signal intensity
1,NNNKMRPHLPPLSSG,1410

# Target: ScSla1-D1-D2
# Assay: as above
# Procedure: as §1
row,Binder,SPOT peptide array binding signal intensity
1,NNNKMRPHLPPLSSG,156

# Target: ScSla1-D3
# Assay: as above
# Procedure: as §1
row,Binder,SPOT peptide array binding signal intensity
1,NNNKMRPHLPPLSSG,224

# Target: SpAbp1-D1
# Assay: as above
# Procedure: as §1
row,Binder,SPOT peptide array binding signal intensity
1,NNNKMRPHLPPLSSG,323

# Target: SpBbc1
# Assay: as above
# Procedure: as §1
row,Binder,SPOT peptide array binding signal intensity
1,NNNKMRPHLPPLSSG,1

# Target: SpBzz1-D1
# Assay: as above
# Procedure: as §1
row,Binder,SPOT peptide array binding signal intensity
1,NNNKMRPHLPPLSSG,354

# Target: SpBzz1-D2
# Assay: as above
# Procedure: as §1
row,Binder,SPOT peptide array binding signal intensity
1,NNNKMRPHLPPLSSG,6.38
2,LSKRLPLRFPEHTSS,≤ 0

# Target: SpCyk3
# Assay: as above
# Procedure: as §1
row,Binder,SPOT peptide array binding signal intensity
1,NNNKMRPHLPPLSSG,1.75
2,LSKRLPLRFPEHTSS,≤ 0

# Target: SpHof1
# Assay: as above
# Procedure: as §1
row,Binder,SPOT peptide array binding signal intensity
1,NNNKMRPHLPPLSSG,9.5
2,LSKRLPLRFPEHTSS,86

# Target: SpHof1-2
# Assay: as above
# Procedure: as §1
row,Binder,SPOT peptide array binding signal intensity
1,NNNKMRPHLPPLSSG,78.8
2,LSKRLPLRFPEHTSS,36.2

# Target: SpHof1-3
# Assay: as above
# Procedure: as §1
row,Binder,SPOT peptide array binding signal intensity
1,NNNKMRPHLPPLSSG,552
2,LSKRLPLRFPEHTSS,538

# Target: SpHse1
# Assay: as above
# Procedure: as §1
row,Binder,SPOT peptide array binding signal intensity
1,NNNKMRPHLPPLSSG,1170
2,LSKRLPLRFPEHTSS,403

# Target: SpLsb1
# Assay: as above
# Procedure: as §1
row,Binder,SPOT peptide array binding signal intensity
1,NNNKMRPHLPPLSSG,3.38
2,LSKRLPLRFPEHTSS,4.75

# Target: SpLsb4
# Assay: as above
# Procedure: as §1
row,Binder,SPOT peptide array binding signal intensity
1,NNNKMRPHLPPLSSG,904
2,LSKRLPLRFPEHTSS,1200

# Target: SpMyo1
# Assay: as above
# Procedure: as §1
row,Binder,SPOT peptide array binding signal intensity
1,NNNKMRPHLPPLSSG,28.1
2,LSKRLPLRFPEHTSS,3.75

# Target: SpNbp2
# Assay: as above
# Procedure: as §1
row,Binder,SPOT peptide array binding signal intensity
1,NNNKMRPHLPPLSSG,460
2,LSKRLPLRFPEHTSS,32

# Target: SpPex13
# Assay: as above
# Procedure: as §1
row,Binder,SPOT peptide array binding signal intensity
1,NNNKMRPHLPPLSSG,92.5
2,LSKRLPLRFPEHTSS,2

# Target: SpRvs167
# Assay: as above
# Procedure: as §1
row,Binder,SPOT peptide array binding signal intensity
1,NNNKMRPHLPPLSSG,119
2,LSKRLPLRFPEHTSS,143

# Target: SpSla1-D1-D2
# Assay: as above
# Procedure: as §1
row,Binder,SPOT peptide array binding signal intensity
1,NNNKMRPHLPPLSSG,≤ 0
2,LSKRLPLRFPEHTSS,≤ 0

# Target: SpSla1-D3
# Assay: as above
# Procedure: as §1
row,Binder,SPOT peptide array binding signal intensity
1,NNNKMRPHLPPLSSG,64.5
2,LSKRLPLRFPEHTSS,≤ 0
